The source of these data is PubChem BioAssay AID2625 (National Center for Advancing Translational Sciences (NCATS), 2010).

Inconclusive results are not listed. Unmarked numbers belong to inactive results. The call rests on the fitted dose curve; in most records, active means well fitted curve in the direction sought with a large enough effect; inconclusive means small, poorly fitted or top-dose-only effect, or effect the other way, or another doubt; inactive means no such curve, though single readings can be large or run the other way.

The target in the test is Pyruvate kinase PKLR (Homo sapiens) (UniProt P30613). Nature of the test: Secondary LDH Assay for Activators of Human Liver Pyruvate Kinase: for Probe SAR.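 Further: 0% = uninhibited enzyme rate and 100% = full activation by fructose bisphosphate.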 The conditions noted are these: purified hPK-L, LDH-coupled NADH fluorescence kinetic; series mostly up to 58.2 µM; activity change, positive = activation: at the top concentration. Put shortly: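 Kinetic LDH-coupled read-out: NADH fluorescence loss followed every 30 s for 3–6 min gave initial rates. Reaction: 10 nM human liver PK, 0.1 mM PEP, 4 mM ADP, 0.2 mM NADH, 50 mM Tris-Cl pH 8.0; activation normalised to fructose-bis-phosphate.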
Chain of Pyruvate kinase PKLR (Homo sapiens) (P30613 whole entry, looked up): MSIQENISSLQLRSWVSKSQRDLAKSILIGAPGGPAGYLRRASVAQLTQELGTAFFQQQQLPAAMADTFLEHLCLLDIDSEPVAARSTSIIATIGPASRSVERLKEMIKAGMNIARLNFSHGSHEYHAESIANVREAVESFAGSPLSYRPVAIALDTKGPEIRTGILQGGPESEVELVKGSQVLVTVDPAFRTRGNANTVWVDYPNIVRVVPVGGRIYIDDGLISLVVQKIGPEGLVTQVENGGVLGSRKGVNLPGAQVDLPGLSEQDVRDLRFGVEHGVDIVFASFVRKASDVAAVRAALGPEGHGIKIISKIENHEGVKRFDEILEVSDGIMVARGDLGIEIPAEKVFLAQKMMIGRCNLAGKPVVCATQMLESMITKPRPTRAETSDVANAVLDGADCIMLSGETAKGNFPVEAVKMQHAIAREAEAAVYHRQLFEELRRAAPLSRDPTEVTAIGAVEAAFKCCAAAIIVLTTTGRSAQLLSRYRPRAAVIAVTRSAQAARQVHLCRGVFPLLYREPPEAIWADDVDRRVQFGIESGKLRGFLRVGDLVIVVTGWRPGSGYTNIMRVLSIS
With `Cc1ccc(NS(=O)(=O)c2cc3c(cc2F)NC(=O)CC3)cc1C`, the “activity change, positive = activation” value was 10.1%. For the compound `CCNc1cccc(S(=O)(=O)N2CCN(S(=O)(=O)c3ccc4c(c3)OCCO4)CC2)c1`, the “activity change, positive = activation” value was -8.22%. Next, `COc1cccc(N2C(=O)c3ccccc3C2=O)n1`: -2.51%. As for `O=C1CCc2cc(S(=O)(=O)Nc3cccc(Br)c3)ccc2N1`, the “activity change, positive = activation” value is -13.1%. With `CC(=O)N1CCc2cc(S(=O)(=O)Nc3ccc(C)c(C)c3)ccc21`, the “activity change, positive = activation” value was -14%. Consider `Cc1ccccc1OC1=NS(=O)(=O)c2ccccc21`, for which the “activity change, positive = activation” value is -2.31%. Next, `O=C1CCc2cc(S(=O)(=O)Nc3ccc(Cl)cc3)ccc2N1`: -12.1%; `O=C1c2ccccc2C(=O)N1c1cncc2ccccc12`: -15.4%. On to `Cn1c2cc(S(C)=O)sc2c2cnn(Cc3cccc(O)c3)c(=O)c21` (centres undefined), for which the “activity change, positive = activation” value is 13.1%.

For `Cc1c(Cl)cccc1NS(=O)(=O)c1cc2c(cc1F)NC(=O)CC2`, the “activity change, positive = activation” value was 2.22%. With `O=C1CCc2cc(S(=O)(=O)Nc3cccc(Cl)c3)ccc2N1` the figure was -13.6%.

On to `CN(C)c1cccc(S(=O)(=O)N2CCN(S(=O)(=O)c3ccc4c(c3)OCCO4)CC2)c1`, for which the “activity change, positive = activation” value is -8.27%.

For `Cc1ccc(NS(=O)(=O)c2cccc(Cl)c2)cc1C`, the “activity change, positive = activation” value was -8.62%. Next, `Cc1ccc(NC(=O)c2ccc3c(c2)CCC(=O)N3)cc1C`: -8.05%. As to `COc1ccccc1N1C(=O)c2ccccc2C1=O`, the “activity change, positive = activation” value was 12.7%.

Turning to `Cc1ccc(NS(=O)(=O)c2ccc(F)cc2)cc1C`, the “activity change, positive = activation” value was -14.1%.

As for `O=C1c2ccccc2C(=O)N1c1cccc2ccncc12`, the “activity change, positive = activation” value was -12.7%.

With `COc1cccc(N2C(=O)c3ccccc3C2=O)c1`, the “activity change, positive = activation” value is -13.5%. Consider `Cc1ccc(NS(=O)(=O)c2cc3c(cc2N2CCC2)NC(=O)CC3)cc1C`, for which the “activity change, positive = activation” value is -23.5%. Next, `Cc1ccc(NS(=O)(=O)c2cc3c(cc2-c2ccccc2)NC(=O)CO3)cc1C`: -14.4%; `CNc1cc2c(cc1S(=O)(=O)Nc1ccc(C)c(C)c1)CCC(=O)N2`: -7.54%. With `O=C1c2ccccc2C(=O)N1c1nccs1`, the “activity change, positive = activation” value is 6.12%.

On to `Cc1ccc(C)c(OC2=NS(=O)(=O)c3ccccc32)c1`, for which the “activity change, positive = activation” value was -15%. Regarding `Cc1ccc(-c2nc3ccc(Cl)cn3c2Nc2ccccc2)o1`, the “activity change, positive = activation” value is -3.6%.
